Among the test systems are SK-MEL-2 melanoma; EKVX NSCLC; UO-31 renal; TK-10 renal; ACHN renal; CAKI-1 renal; A498 renal; CCRF-CEM leukemia; MOLT-4 leukemia; SN12C renal.
What all share (assay): NCI-60 one-dose screen, 48 h (100 = growth as untreated, 0 = no growth, -100 = all killed)
Holding throughout (settings): 10 µM

Consider 15 molecules from PubChem BioAssay (NCI).

About 83,000 compounds went through this panel and 20% of them were active in at least one assay; those are over-represented in the sample as a whole.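 Testing used 96-well plates and a 48-hour single-concentration exposure. Example: -40 means 40% of the starting cells died.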 Unmarked numbers belong to inactive results. The source made the active and inactive calls. Rule for the calls: active = growth percent below 10; inactive = the rest.

For `COC(=O)c1cnc2c(c1)Oc1ccccc1-c1ccnn1-2`, the growth is 96.3% with SK-MEL-2 melanoma; 92.1% in the assay on EKVX NSCLC; 80.8% with UO-31 renal; 95.3% with TK-10 renal; 101% in the assay on ACHN renal; 86.8% in the assay on CAKI-1 renal. The results for the growth in the assay with A498 renal, in the assay on CCRF-CEM leukemia and in the assay with MOLT-4 leukemia were 90.4%, 94.9% and 91.1%, respectively.
Turning to `CCOC(=O)Nc1ccc2c(c1)C(=O)N(CC)c1ccccc1O2`, the growth was 14.6% with SK-MEL-2 melanoma; 32.8% in the assay with EKVX NSCLC; 53.7% with UO-31 renal; 74.8% in the assay with TK-10 renal; 35.6% in the assay with ACHN renal; 31.1% with CAKI-1 renal. The growth in the assay with A498 renal is -4.82% (active); in the assay on CCRF-CEM leukemia, 13.5%; in the assay with MOLT-4 leukemia, 14.5%.
In the case of `COC(=O)[C@]12CC[C@@H](C)[C@H](C)[C@@H]1C1=CC[C@@H]3[C@@]4(C)CC(=O)[C@H](O)[C@@]5(C)COC(=C45)C[C@@]3(C)[C@]1(C)CC2`, the growth with SK-MEL-2 melanoma was -74.1% (active); in the assay on EKVX NSCLC, -55.5% (active); with UO-31 renal, -87.5% (active); in the assay on TK-10 renal it was -76.5% (active); with ACHN renal, -83.8% (active); with CAKI-1 renal, -36.9% (active). Besides, the growth was -84.1% (active) with A498 renal, -40.1% (active) with CCRF-CEM leukemia and -54.9% (active) in the assay on MOLT-4 leukemia.
In the case of `O=C(/C=C/c1ccc(Cl)cc1)c1ccc(Br)cc1`, the growth with SK-MEL-2 melanoma is 104%; in the assay on EKVX NSCLC it was 97.2%; in the assay on UO-31 renal, 90%; with TK-10 renal, 81.2%; in the assay with CAKI-1 renal, 101%; in the assay on A498 renal, -44.1% (active). The figures for the growth with CCRF-CEM leukemia and in the assay with MOLT-4 leukemia were 110% and 97.7%, respectively.
`Cc1nc2ccc(-n3c(-c4ccc(Cl)cc4)nc4ccccc4c3=O)cc2n1Cc1ccccc1`: the growth with SK-MEL-2 melanoma is 96.5%; with EKVX NSCLC, 90.1%; with UO-31 renal, 59%; in the assay on ACHN renal it was 91.9%; in the assay on CAKI-1 renal, 81.3%; in the assay with A498 renal, 89.7%. For the same molecule, the growth in the assay with CCRF-CEM leukemia was 80.2%; with MOLT-4 leukemia, 84.1%.
For the molecule `O=C(c1ccccc1)C(Sc1ccccc1)c1ccccc1` (stereo not given), the growth with SK-MEL-2 melanoma is 62%; with EKVX NSCLC, 106%; with UO-31 renal, 79.9%; with TK-10 renal, 101%; with CAKI-1 renal it was 82.5%; in the assay on A498 renal, 92.1%. The growth in the assay on CCRF-CEM leukemia is 89.9%; in the assay on MOLT-4 leukemia, 67%.
In the case of `O=C(O)c1cc(C(F)(F)F)cc(C(F)(F)F)c1`, the growth is 97.1% in the assay with SK-MEL-2 melanoma; 105% in the assay with EKVX NSCLC; 77.8% in the assay on UO-31 renal; 135% in the assay with TK-10 renal; 105% with ACHN renal; 99.6% in the assay with CAKI-1 renal. Moreover, the growth in the assay with A498 renal is 84.4%; with CCRF-CEM leukemia, 102%; with MOLT-4 leukemia it was 95%.
For `CN(C)c1ccc2c(c1)OC(N)=C(C#N)C2c1ccc2c(c1)CCCN2C` (stereo not given), the growth with SK-MEL-2 melanoma is 30.7%; with EKVX NSCLC, 34.5%; with UO-31 renal it was 51.4%; in the assay on ACHN renal, 52.8%; in the assay on CAKI-1 renal, 40%; in the assay with A498 renal, -8.42% (active). The growth in the assay on CCRF-CEM leukemia was 24.5%; with MOLT-4 leukemia, 35.8%.
With `CC(C)c1[nH]nc2c(NCc3ccc(-c4ccccn4)cc3)nc(SCCN)nc12`, the growth is -82.1% (active) in the assay with SK-MEL-2 melanoma; 1.6% (active) in the assay with EKVX NSCLC; 0.673% (active) in the assay on UO-31 renal; 6.26% (active) in the assay with ACHN renal; 25.6% in the assay on CAKI-1 renal; -69.5% (active) in the assay on A498 renal. In addition, the growth in the assay with CCRF-CEM leukemia was -0.568% (active); in the assay with MOLT-4 leukemia, -0.423% (active).
Regarding `CCCCOCCOCCOCc1cc2c(cc1Br)OCO2`, the growth with SK-MEL-2 melanoma is 92%; in the assay on EKVX NSCLC it was 104%; in the assay with UO-31 renal, 76.7%; with TK-10 renal, 96.3%; with ACHN renal, 98.8%; with CAKI-1 renal, 98.5%. Also, the growth with A498 renal is -60.6% (active); with MOLT-4 leukemia it was 92.3%.
As for `COc1cc2ccnc(C=O)c2cc1OC`, the growth in the assay with SK-MEL-2 melanoma is 83.2%; in the assay on SN12C renal, 77.8%; in the assay with UO-31 renal, 13.8%; in the assay with TK-10 renal, 50.4%; in the assay on ACHN renal, 51.2%; with CAKI-1 renal it was 47.5%. Further, the growth in the assay with A498 renal is 111%; with CCRF-CEM leukemia it was -3.23% (active); in the assay with MOLT-4 leukemia, 29.7%.
In the case of `COc1cc(-c2n/c(=C\c3c(O)[nH]c4ccccc34)cc3c2=Nc2ccccc2-3)cc(OC)c1OC`, the growth in the assay on SK-MEL-2 melanoma was 35.6%; in the assay on EKVX NSCLC it was 45.8%; with UO-31 renal it was 33.9%; in the assay on TK-10 renal it was 57.9%; in the assay with ACHN renal, 37.2%; in the assay on CAKI-1 renal, 29.5%. Further, the results for the growth in the assay with A498 renal and with MOLT-4 leukemia were -16.3% (active) and -13.5% (active), respectively.
Consider `CC1(C)CNC(=O)N1`, for which the growth in the assay on SK-MEL-2 melanoma is 98.8%; in the assay on EKVX NSCLC it was 96%; with UO-31 renal, 87.7%; with ACHN renal it was 110%; in the assay on CAKI-1 renal it was 97.1%; in the assay on A498 renal it was 95.5%. The growth with CCRF-CEM leukemia was 95.4%; in the assay on MOLT-4 leukemia, 101%.
Regarding `COc1cc(C2c3cc4c(cc3C(O)C(CO)C2CO)OCO4)cc(OC)c1OC` (stereo not given), the growth with SK-MEL-2 melanoma was 32.2%; in the assay with EKVX NSCLC, 7.57% (active); in the assay on UO-31 renal, 13.4%; in the assay on TK-10 renal, 46.7%; in the assay with ACHN renal, 53.9%; in the assay on CAKI-1 renal it was 65.9%. The growth with A498 renal is -0.141% (active); in the assay on MOLT-4 leukemia, 16.8%.
As for `COC(=O)[C@]12CC[C@@H](C)[C@H](C)[C@@H]1C1=CC[C@@H]3[C@@]4(C)C[C@@H](O)[C@H](O)[C@@](C)(CO)[C@@H]4[C@H](O)C[C@@]3(C)[C@]1(C)CC2`, the growth with SK-MEL-2 melanoma was -88.2% (active); in the assay on EKVX NSCLC, -33.1% (active); in the assay on UO-31 renal, -52.2% (active); in the assay with ACHN renal, -48.3% (active); in the assay with CAKI-1 renal, 0.468% (active); with A498 renal, -80.2% (active). Further, the growth was -43.7% (active) in the assay with CCRF-CEM leukemia and -51.9% (active) in the assay with MOLT-4 leukemia.
